Screens as filed in PubChem BioAssay.
Methyltransferases – Primary Screen for Target Class Profiling of Small Molecule Inhibitors of Methyltransferases; purified enzyme, MTase-Glo SAH luminescence; active compounds read low; calls only at 40 µM; 25,000 compounds, 3.9% hits; AID 1745853, 2022; call rule not given here
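Each enzyme was assayed with SAM and its substrate. SAH formation detected by MTase-Glo luminescence; single-point 40 uM screen[…].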
Active calls of the source: *; ! = repeats disagree. This is one part of a sample in which hits are shown more often than they occur. On the % scale 0 is the no-effect control and ±100 the full control effect.

What do the screens show for `COc1ccc(S(=O)(=O)N2CCC(n3cnnc3C)CC2)cc1OC`?
Methyltransferases: inactive

Results for COc1c(O)cc2c(c1O)C(=O)O[C@H](C)[C@H]2O ?
Methyltransferases: active

What do the screens show for `CCCn1c(=O)c2ccc(C(=O)NC(C)C)cc2n2c(SCC(=O)Nc3ccccc3C)nnc12`?
Methyltransferases: inactive

Results for CCOCCCNC(=O)CCc1nnc2n(Cc3ccccc3)c(=O)c3ccccc3n12 ?
Methyltransferases: inactive

What do the screens show for `CCCn1c(=O)c2cc(F)ccc2n2c(SCc3cccc(F)c3)nnc12`?
Methyltransferases: inactive

What do the screens show for `Cc1ccc(C)c(N2C(=O)c3cc4occc4n3CC2(C)C(=O)NC2CCCCCCC2)c1` (stereo not drawn)?
Methyltransferases: inactive

Results for NC(=NCCCCCCN=C(N)/N=C(\N)Nc1ccc(Cl)cc1)/N=C(\N)Nc1ccc(Cl)cc1 ?
Methyltransferases: active

How did O=C(Cn1c(=O)oc2cc(S(=O)(=O)N3CCCC3)ccc21)Nc1nccs1 do in these assays?
Methyltransferases: inactive

Results for Cc1cc2c(N3CCCC3)nc(N3CCCC3)nc2n1C ?
Methyltransferases: active

Results for N#Cc1cccnc1-c1cccc(C(=O)NCCNC(=O)c2ccccc2)c1 ?
Methyltransferases: inactive

How did COc1cc(C(=O)O)ccc1NC(=O)[C@@H]1N[C@@H](CC(C)(C)C)[C@](C#N)(c2ccc(Cl)cc2F)[C@H]1c1cccc(Cl)c1F do in these assays?
Methyltransferases: active

How did CC(C)n1cnc2cc(CNC(=O)c3cccnc3)ccc21 do in these assays?
Methyltransferases: inactive

How did O=S(=O)(Nc1ccccc1Cl)c1ccc2[nH]c3c(c2c1)CCCC3 do in these assays?
Methyltransferases: inactive

How did Cc1ccc(CNC(=O)C2(C)Cn3c(nc4ccccc43)C(=O)N2Cc2ccc(C)cc2)cc1 (stereo not drawn) do in these assays?
Methyltransferases: inactive

What do the screens show for `CC(C)C1c2cccn2CCN1C(=O)Nc1ccc(F)cc1` (stereo not drawn)?
Methyltransferases: inactive

How did NCc1ccc(Oc2ncnc3ccccc23)cc1 do in these assays?
Methyltransferases: inactive

What do the screens show for `CCCn1c(=O)c2ccc(Cl)cc2n2c(SCC(=O)Nc3ccccc3OC)nnc12`?
Methyltransferases: inactive

How did CCOc1ccc(CNS(=O)(=O)c2cc3[nH]c(=O)[nH]c3cc2C)cc1OC do in these assays?
Methyltransferases: inactive

What do the screens show for `O=C(O)Cn1nnc(-c2ccc(CN(CCCCOc3ccc(CN4CCCC4)cc3)CCc3ccccc3)cc2)n1`?
Methyltransferases: active

Results for O=C(CCn1ccc2cc(S(=O)(=O)N3CCCCC3)ccc21)NCc1cccc(Cl)c1 ?
Methyltransferases: inactive

What do the screens show for `C=C1C(=O)O[C@@H]2CC(C)=C([C@@H](C)CCCOC(C)=O)[C@@H](O)[C@H]12`?
Methyltransferases: active

How did NS(=O)(=O)c1ccc(Nc2nc(OCC3CCCCC3)c3[nH]cnc3n2)cc1 do in these assays?
Methyltransferases: active

What do the screens show for `CC1=CC(=O)CC(C)(C)C1CCC(C)OC1OC(COC(=O)c2cc(O)c(O)c(O)c2)C(O)C(O)C1O` (stereo not drawn)?
Methyltransferases: active

How did CCCN1C(=O)c2c(C(=O)NCc3ccc(F)cc3)ncn2CC1(C)C(=O)NCc1ccc(OC)cc1 (stereo not drawn) do in these assays?
Methyltransferases: inactive

How did CSc1cccc(N2C(=O)c3cc(-c4cccs4)nn3CC2(C)C(=O)NC2CCCCCC2)c1 (stereo not drawn) do in these assays?
Methyltransferases: inactive

What do the screens show for `CCc1cc2c(cc3n2CC(C)(C(=O)NC2CCCCC2)N(CCCc2ccccc2)C3=O)s1` (stereo not drawn)?
Methyltransferases: inactive

How did Cc1ccc(C)c(Cn2nc3n(CCc4ccccc4)c(=O)c4ccccc4n3c2=O)c1 do in these assays?
Methyltransferases: inactive

What do the screens show for `O=c1c2ccccc2n2c(SCc3ccc(F)cc3)nnc2n1Cc1ccccc1`?
Methyltransferases: inactive

How did CC1CCCCC1NC(=O)C1(C)Cn2c(nc3ccccc32)C(=O)N1CCCc1ccccc1 (stereo not drawn) do in these assays?
Methyltransferases: inactive

Results for COC(=O)c1ncn2c1C(=O)N(Cc1cccc(OC)c1)C(C)(C(=O)NC1CCCC1)C2 (stereo not drawn) ?
Methyltransferases: inactive

How did Cc1ccc(Cn2c(=O)c3ccccc3n3c(CCC(=O)NCc4ccc(F)cc4)nnc23)cc1 do in these assays?
Methyltransferases: inactive

What do the screens show for `CC1CCN(S(=O)(=O)c2cccc3c2C(=O)c2ccccc2C3=O)CC1`?
Methyltransferases: inactive

Results for COc1ccc(NC(=O)c2nc3sccn3c2-c2ccncc2)cc1 ?
Methyltransferases: inactive

Results for O=C(c1ccncc1)N1CCC(Nc2cccnc2)C1 (stereo not drawn) ?
Methyltransferases: inactive

What do the screens show for `C=Cc1ccc(Cn2nc3n(Cc4ccccc4)c(=O)c4ccc(C(=O)NC5CCCC5)cc4n3c2=O)cc1`?
Methyltransferases: inactive

Results for C=C(C)C(=O)OC1[C@@H]2C(=C)C(=O)O[C@@H]2C[C@@H](C)[C@@H]2C=CC(=O)[C@@]12C (stereo partly drawn) ?
Methyltransferases: inactive

How did O=c1c2ccccc2n2c(-c3ccc(F)cc3)nnc2n1Cc1ccc(F)cc1 do in these assays?
Methyltransferases: inactive

What do the screens show for `CCc1nc(NC(=O)Cn2nc3c(cc2=O)CCCC3)sc1C`?
Methyltransferases: inactive

How did CC1(C(=O)NC2CCCC2)Cn2c(ccc2-c2ccco2)C(=O)N1Cc1ccccc1 (stereo not drawn) do in these assays?
Methyltransferases: inactive

Results for CCOC(=O)C1CCN(C(=O)CN(C)S(=O)(=O)c2ccc3[nH]c4c(c3c2)CCCC4)CC1 ?
Methyltransferases: inactive

What do the screens show for `O=C(CCn1ccc2cc(S(=O)(=O)N3CCCCC3)ccc21)NCCc1ccccc1Cl`?
Methyltransferases: inactive
